The source of these data is the antibiotic and cytotoxicity screens of Wong et al. (2023).

Among all 39,000 compounds or so, about 3,300 (8.5%) were called active. The sample holds actives, similar compounds and a random draw of the others, so the mix is not that of the screen.

This test concerns HepG2. The test can be described thus: cytotoxicity call (relative viability < 0.9). The settings on record: 10 µM.
Regarding `C[C@@H]1CCCCO[C@H](CN(C)C(=O)Nc2ccc(C(F)(F)F)cc2)[C@H](C)CN([C@H](C)CO)C(=O)c2cc(NC(=O)Nc3ccc(C(F)(F)F)cc3)ccc2O1`, the cytotoxicity call was “inactive”.
Then `C=CN1CCCC1=O`, with “inactive”; and `O=C(O)c1ccc(O)c(O)c1`, with “inactive”; and `C[C@@H]1CCCCO[C@@H](CN(C)C(=O)C2CCCCC2)[C@H](C)CN([C@H](C)CO)C(=O)c2cc(NC(=O)Nc3cccc4ccccc34)ccc2O1`, with “inactive”.
Then `C[C@H]1CCCCO[C@@H](CN(C)S(=O)(=O)c2cccs2)[C@@H](C)CN([C@@H](C)CO)C(=O)c2cc(NS(=O)(=O)c3ccc(Cl)cc3)ccc2O1`, with “inactive”; and `C[C@@H]1CN([C@H](C)CO)C(=O)c2cc(NC(=O)Nc3cccc4ccccc34)ccc2O[C@H]1CN(C)Cc1ccc(-c2ccccc2)cc1`, with “active”.
As for `C[C@H]1CN([C@@H](C)CO)C(=O)c2cccc(NC(=O)c3nc4ccccc4s3)c2O[C@H]1CN(C)C(=O)Nc1ccc(F)cc1`, the cytotoxicity call was “inactive”.
Then `C[C@H]1CCc2[nH]c3ccccc3c2C1`, with “active”; and `C[C@H]1CCCCO[C@@H](CN(C)C(=O)c2ccccc2)[C@@H](C)CN([C@@H](C)CO)C(=O)c2cc(NC(=O)NC3CCCCC3)ccc2O1`, with “inactive”.
To `CCS(=O)(=O)Nc1ccc2c(c1)C(=O)N(C)C[C@@H](OC)[C@H](C)CN(Cc1cccnc1)[C@H](C)CO2` belongs “inactive”; to `C[C@H](CO)N1C[C@H](C)[C@@H](CN(C)S(=O)(=O)c2cn(C)cn2)Oc2c(NS(=O)(=O)c3cccs3)cccc2C1=O`, “active”; to `C[C@@H]1CCCCO[C@@H](CN(C)C(=O)c2ccncc2)[C@@H](C)CN([C@H](C)CO)C(=O)c2cc(NC(=O)C3CCCCC3)ccc2O1`, “inactive”.
`C[C@H](CO)N1C[C@H](C)[C@@H](CN(C)Cc2ccc(C(F)(F)F)cc2)Oc2c(NC(=O)Nc3ccccc3)cccc2C1=O`: the cytotoxicity call is “inactive”.
Regarding `C[C@H]1CN([C@@H](C)CO)C(=O)c2cc(NC(=O)Nc3cccc4ccccc34)ccc2O[C@@H]1CN(C)Cc1ccc(C(=O)Nc2ccccc2N)cc1`, the cytotoxicity call was “inactive”.
Regarding `C[C@H]1CN([C@@H](C)CO)C(=O)c2cccc(NC(=O)Nc3ccc(C(F)(F)F)cc3)c2O[C@@H]1CN(C)Cc1ccc(Cl)c(Cl)c1`, the cytotoxicity call was “active”.
To `Cn1c(=O)n2n(c1=O)[C@H](C1CC1)C=C1CN3[C@@H]([C@H](Cc4ccccc4)OC(=O)[C@@H]3Cc3ccc(N=[N+]=[N-])cc3)[C@@H]12` belongs “inactive”; to `C[C@@H]1CN([C@H](C)CO)C(=O)Cc2cc(NC(=O)Nc3cccc4ccccc34)ccc2O[C@H]1CN(C)C(=O)NC1CCCCC1`, “inactive”; to `C[C@H]1CN([C@@H](C)CO)C(=O)c2c(c3ccccc3n2C)-c2ccccc2CO[C@H]1CN(C)Cc1ccc2c(c1)OCCN2C`, “inactive”.
To `COc1cc([C@@H]2c3cc4c(cc3[C@@H](O[C@@H]3O[C@@H]5CO[C@@H](C)O[C@H]5[C@H](O)[C@H]3O)[C@@H]3COC(=O)[C@@H]23)OCO4)cc(OC)c1O` belongs “inactive”.
To `C[C@@H]1CN([C@@H](C)CO)C(=O)CCCn2nncc2CO[C@H]1CN(C)C(=O)Nc1ccc(C(C)(C)C)cc1` belongs “inactive”; to `C[C@@H]1CCCCO[C@@H](CN(C)Cc2ccc(C(=O)O)cc2)[C@@H](C)CN([C@H](C)CO)C(=O)c2cc(NC(=O)Nc3cccc4ccccc34)ccc2O1`, “inactive”; to `C[C@H]1CCCCO[C@H](CN(C)Cc2ccc(C(F)(F)F)cc2)[C@@H](C)CN([C@@H](C)CO)C(=O)c2cc(NC(=O)Nc3ccc4c(c3)OCO4)ccc2O1`, “active”.
`Cc1ccc(S(=O)(=O)N(C)C[C@@H]2Oc3ccc(N(C)C)cc3CC(=O)N([C@@H](C)CO)C[C@@H]2C)cc1`: the cytotoxicity call was “active”.
Then `CCOC(=O)CCc1n[nH]c(=O)[nH]c1=O`, with “inactive”; and `COc1ccc([Si](C)(C)[C@@H]2[C@@H](CC(=O)N(CCO)Cc3ccccc3)O[C@]3(C(=O)N(Cc4ccc(N5C(=O)c6cccc7cccc5c67)cc4)c4ccccc43)[C@H]2C)cc1`, with “active”; and `Cc1cc(C(=O)Nc2cccc3c2O[C@H](CN(C)Cc2ccc(Oc4ccccc4)cc2)[C@@H](C)CN([C@H](C)CO)C3=O)n(C)n1`, with “active”.
Consider `C[C@@H]1CN([C@@H](C)CO)C(=O)c2cc(NC(=O)Nc3ccc4c(c3)OCO4)ccc2O[C@@H](C)CCCCO[C@@H]1CN(C)Cc1ccc(C(F)(F)F)cc1`, for which the cytotoxicity call is “inactive”.
`CC(C)NC(=O)Nc1ccc2c(c1)CC(=O)N([C@H](C)CO)C[C@@H](C)[C@H](CN(C)S(=O)(=O)c1ccc(F)cc1)O2`: the cytotoxicity call is “inactive”.
To `Cc1noc(C)c1S(=O)(=O)Nc1ccc2c(c1)CC(=O)N([C@@H](C)CO)C[C@H](C)[C@@H](CN(C)Cc1ccc(Oc3ccccc3)cc1)O2` belongs “inactive”; to `C[C@H]1CCCCO[C@H](CN(C)C(=O)CCC(F)(F)F)[C@@H](C)CN([C@@H](C)CO)C(=O)c2cc(NS(=O)(=O)c3cccs3)ccc2O1`, “inactive”.
To `CC(C)NC(=O)N(C)C[C@H]1Oc2c(NS(=O)(=O)c3cn(C)cn3)cccc2C(=O)N([C@@H](C)CO)C[C@@H]1C` belongs “inactive”; to `OCC1OC(OCCc2ccc(O)cc2)C(O)C(O)C1O` (configuration not stated), “inactive”.
In the case of `COc1ccc(NC(=O)Nc2ccc3c(c2)C(=O)N([C@@H](C)CO)C[C@@H](C)[C@H](CN(C)C(=O)NC(C)C)OCCCC[C@@H](C)O3)cc1`, the cytotoxicity call was “inactive”.
On to `COc1ccc(CN(C)C[C@H]2OCCCC[C@H](C)Oc3ccc(NC(=O)NC(C)C)cc3C(=O)N([C@@H](C)CO)C[C@@H]2C)cc1`, for which the cytotoxicity call was “inactive”.
To `CC(C)NC(=O)Nc1ccc2c(c1)C(=O)N([C@H](C)CO)C[C@@H](C)[C@@H](CN(C)C(=O)C1CCCCC1)OCCCC[C@H](C)O2` belongs “inactive”; to `O=C(C[C@@H]1C[C@@H]2c3cc(NS(=O)(=O)c4ccc(F)cc4)ccc3O[C@@H]2[C@H](CO)O1)NCC(F)(F)F`, “inactive”.
With `COc1ccc2c3c(n(c2c1)C)[C@@H](CO)N(C[C@]13CN(C1)S(=O)(=O)c1ccc(cc1)C)S(=O)(=O)c1ccc(cc1)C`, the cytotoxicity call is “inactive”.
Take `CC(C)(C)OC(=O)CC[C@]12N=C(c3ccc(OCCCO)cc3)O[C@H]1c1ccccc1N(Cc1ccccc1)C2=O`: the cytotoxicity call was “inactive”.
To `C[C@@H]1CN([C@H](C)CO)C(=O)c2cc(NS(=O)(=O)c3ccc(Cl)cc3)ccc2O[C@@H](C)CCCCO[C@H]1CN(C)S(=O)(=O)c1ccc(Cl)cc1` belongs “inactive”.
Take `COc1ccc(NC(=O)Nc2ccc3c(c2)C(=O)N([C@H](C)CO)C[C@@H](C)[C@H](CN(C)S(=O)(=O)c2ccccc2)OCCCC[C@H](C)O3)cc1`: the cytotoxicity call was “active”.
As for `C[C@@H]1CN([C@@H](C)CO)C(=O)c2cccc(NS(=O)(=O)c3ccc(Cl)cc3)c2O[C@@H]1CN(C)C(=O)Nc1ccc(C(F)(F)F)cc1`, the cytotoxicity call was “active”.
Then `CCN1CCN(C2=C(NS(=O)(=O)c3ccc(Br)cc3)C(=O)c3ccccc3C2=O)CC1`, with “active”; and `C[C@H]1CCCCO[C@@H](CN(C)Cc2ccc(C(F)(F)F)cc2)[C@@H](C)CN([C@@H](C)CO)C(=O)c2cc(NC(=O)C3CCCCC3)ccc2O1`, with “inactive”; and `COc1cccc(S(=O)(=O)N2C[C@@H](O)COC[C@@H]3O[C@@H](CC(=O)N4CCN(C)CC4)CC[C@H]32)c1`, with “inactive”.
On to `Cc1cccc(S(=O)(=O)N2C[C@@H](O)COC[C@@H]3O[C@H](CC(=O)N4CCN(C)CC4)CC[C@H]32)c1`, for which the cytotoxicity call was “inactive”.
For the compound `C[C@H](CO)N1C[C@H](C)[C@@H](CN(C)C(=O)CCC(F)(F)F)OCCCC[C@H](C)Oc2ccc(NC(=O)C3CCCCC3)cc2C1=O`, the cytotoxicity call was “inactive”.
Then `COCCCNC(=O)[C@@]1(Cc2ccccc2I)c2ccccc2C(=O)N(C2CCCCC2)[C@H]1c1ccc(CO)cc1`, with “active”.
